Drawing on the antibiotic and cytotoxicity screens of Wong et al. (2023), this text covers growth inhibition call for 37 molecules.

SMILES strings stand for the structures. Out of some 39,000 compounds screened, about 500 (1.3%) were called active. This excerpt belongs to a sample that is enriched for actives.

The test relates to S. aureus RN4220. Briefly: growth inhibition call (relative growth <= 0.2). As to conditions: 50 µM.
For `OC[C@H]1O[C@@H](OCc2ccccc2)[C@H](O)[C@@H](O)[C@@H]1O`, the growth inhibition call was “inactive”.

As to `CC(=O)N(C)C[C@H]1Oc2ncc(C#C[C@H](C)O)cc2C(=O)N([C@H](C)CO)C[C@H]1C`, the growth inhibition call is “inactive”.

On to `C[C@H]1CN([C@@H](C)CO)C(=O)c2cccc(NC(=O)CCCCCC(=O)Nc3ccccc3N)c2O[C@H]1CN(C)C(=O)Nc1cccc2ccccc12`, for which the growth inhibition call is “inactive”.

As for `CO/N=C1\CN(c2nc3c(cc2F)c(=O)c(C(=O)O)cn3C2CC2)C[C@@H]1CN`, the growth inhibition call is “active”.

As for `COc1cc(C)c(C(=O)O)c(O)c1`, the growth inhibition call is “inactive”.

With `Cc1noc(C)c1S(=O)(=O)Nc1ccc2c(c1)C(=O)N([C@H](C)CO)C[C@@H](C)[C@H](CN(C)Cc1ccc3c(c1)OCO3)O2`, the growth inhibition call was “inactive”.

For `CC(C)C[C@H]1NC(=O)[C@@H](CCCN)NC(=O)[C@H](C(C)C)NC(=O)[C@H]2CCCN2C(=O)[C@@H](Cc2ccccc2)NC(=O)[C@@H](CC(C)C)NC(=O)[C@@H](CCCN)NC(=O)[C@H](C(C)C)NC(=O)[C@H]2CCCN2C(=O)[C@@H](Cc2ccccc2)NC1=O`, the growth inhibition call was “inactive”.

Regarding `C[C@@H]1CN([C@@H](C)CO)C(=O)CCCn2nncc2CO[C@@H]1CN(C)S(=O)(=O)c1ccccc1C#N`, the growth inhibition call is “inactive”.

Turning to `C[C@H](CO)N1C[C@H](C)[C@@H](CN(C)S(C)(=O)=O)Oc2c(NC(=O)Nc3ccc(C(F)(F)F)cc3)cccc2C1=O`, the growth inhibition call is “inactive”.

Regarding `COc1ccccc1S(=O)(=O)N(C)C[C@@H]1OCc2cnnn2CCCC(=O)N([C@H](C)CO)C[C@@H]1C`, the growth inhibition call is “inactive”.

As for `C[C@@H]1CCCCO[C@@H](CN(C)C(=O)c2ccccc2)[C@@H](C)CN([C@@H](C)CO)C(=O)c2cc(NC(=O)Nc3ccc(C(F)(F)F)cc3)ccc2O1`, the growth inhibition call was “inactive”.

Regarding `COc1cc(C=O)ccc1O`, the growth inhibition call was “inactive”.

Turning to `Cn1c(=O)c2c(nc(SCSc3nc4c(c(=O)n(C)c(=O)n4C)n3C)n2C)n(C)c1=O`, the growth inhibition call was “inactive”.

In the case of `C[C@H](O)C#Cc1cnc2c(c1)C(=O)N([C@@H](C)CO)C[C@@H](C)[C@H](CN(C)Cc1cncnc1)O2`, the growth inhibition call is “inactive”.

Regarding `C[C@@H]1CCCCO[C@@H](CN(C)Cc2ccc(C(=O)O)cc2)[C@@H](C)CN([C@H](C)CO)C(=O)c2cc(NC(=O)Nc3ccc(F)cc3)ccc2O1`, the growth inhibition call is “inactive”.

Turning to `C[C@@H]1CCCCO[C@@H](CN(C)C(=O)NC2CCCCC2)[C@@H](C)CN([C@H](C)CO)C(=O)c2cc(NC(=O)Nc3cccc4ccccc34)ccc2O1`, the growth inhibition call was “inactive”.

`CCN1CCN(C(=O)NC(C(=O)NC2C(=O)N3C2SC(C)(C)C3C(=O)[O-])c2ccccc2)C(=O)C1=O.[Na+]` (configuration not stated): the growth inhibition call was “active”.

Take `C[C@@H]1CN([C@@H](C)CO)C(=O)c2cc(NC(=O)Nc3cccc4ccccc34)ccc2O[C@@H]1CN(C)S(=O)(=O)c1ccc(F)cc1`: the growth inhibition call was “inactive”.

`CCC=C(C(=O)NC1C(=O)N2C(C(=O)OCOC(=O)C(C)(C)C)=C(COC(N)=O)CSC12)c1csc(N)n1.Cl` (configuration not stated): the growth inhibition call was “inactive”.

Consider `C[C@H](CO)N1C[C@H](C)[C@@H](CN(C)S(=O)(=O)c2cccs2)OCCCC[C@H](C)Oc2ccc(NC(=O)Nc3cccc4ccccc34)cc2C1=O`, for which the growth inhibition call was “inactive”.

For the molecule `COc1ccc(NC(=O)N(C)C[C@@H]2OCCCC[C@H](C)Oc3ccc(NC(=O)Cc4ccccc4)cc3C(=O)N([C@@H](C)CO)C[C@@H]2C)cc1`, the growth inhibition call was “inactive”.

For `Nc1nnc(-c2ccno2)o1`, the growth inhibition call is “inactive”.

Turning to `CNC[C@H]1OCCCC[C@@H](C)Oc2ccc(NC(=O)Nc3ccc(C(F)(F)F)cc3)cc2C(=O)N([C@H](C)CO)C[C@H]1C`, the growth inhibition call was “active”.

As for `C[C@H]1CCCCO[C@H](CN(C)C(=O)Nc2ccc(C(F)(F)F)cc2)[C@@H](C)CN([C@@H](C)CO)C(=O)c2cc(NS(=O)(=O)c3cn(C)cn3)ccc2O1`, the growth inhibition call was “inactive”.

On to `CC(C)NC(=O)N(C)C[C@H]1OCCCC[C@@H](C)Oc2ccc(NC(=O)C3CCCCC3)cc2C(=O)N([C@H](C)CO)C[C@H]1C`, for which the growth inhibition call was “inactive”.

Consider `CN(C)[C@@H]1C(=O)[C@@H](C(N)=O)C(=O)[C@@]2(O)C(=O)[C@H]3C(=O)c4c(O)ccc(Cl)c4[C@@H](O)[C@H]3C[C@@H]12`, for which the growth inhibition call is “active”.

For `CCN1CCN(C(=O)N[C@@H](C(=O)N[C@@H]2C(=O)N3[C@@H]2SC(C)(C)[C@@H]3C(=O)O)c2ccccc2)C(=O)C1=O`, the growth inhibition call is “active”.

Regarding `C[C@H](CO)N1C[C@H](C)[C@H](CN(C)Cc2cncnc2)Oc2ncc(C#C[C@@H](C)O)cc2C1=O`, the growth inhibition call was “inactive”.

As for `CC1(C)SC2C(NC(=O)C(N)c3ccccc3)C(=O)N2C1C(=O)[O-].[Na+]` (configuration not stated), the growth inhibition call is “inactive”.

Consider `Cc1cc(O)c(C=O)c(O)c1C(=O)O`, for which the growth inhibition call was “inactive”.

Turning to `C[C@H]1CN([C@@H](C)CO)C(=O)CCCn2nncc2CO[C@H]1CN(C)C(=O)Nc1ccc(C(F)(F)F)cc1`, the growth inhibition call was “active”.

On to `CCCCCCCCCCCCCCCC(=O)O[C@@H]1[C@@H](O)[C@@H](O)[C@@H]([C@H](NC(=O)[C@@H]2C[C@@H](CCC)CN2C)[C@H](C)Cl)O[C@@H]1SC`, for which the growth inhibition call is “inactive”.

As for `COc1ccc(S(=O)(=O)N(C)C[C@H]2Oc3c(NS(=O)(=O)c4c(C)noc4C)cccc3C(=O)N([C@@H](C)CO)C[C@@H]2C)cc1`, the growth inhibition call is “inactive”.

Consider `CCC(=O)OC1C(OC2C(C)C(OC3CC(C)(OC)C(O)C(C)O3)C(C)C(=O)OC(CC)C(C)(O)C(O)C(C)C(=O)C(C)CC2(C)O)OC(C)CC1N(C)C.CCCCCCCCCCCCOS(=O)(=O)O` (configuration not stated), for which the growth inhibition call was “inactive”.

For the molecule `CC(C)N1C[C@H](C)[C@@H](CN(C)Cc2ccc(Oc3ccccc3)cc2)Oc2c(NC(=O)C3CCNCC3)cccc2C1=O`, the growth inhibition call was “active”.

With `C[C@@H]1CCCCO[C@@H](CN(C)C(=O)c2ccccc2)[C@@H](C)CN([C@H](C)CO)C(=O)c2cc(NC(=O)CCCCCC(=O)Nc3ccccc3N)ccc2O1`, the growth inhibition call is “inactive”.

For the molecule `CC(C)(C)S(=O)N1Cc2cc(C(=O)N[C@@H]3CCN(Cc4ccccc4)C3)nc(-c3cccc(C#CCC4CCCC4)c3)c2[C@H]1CCO` (some centres not stated), the growth inhibition call is “inactive”.
